Several values for one entry are separate records, joined by “and”; a condition that tells them apart may be missing. Equal entries are not always repeated. The campaign covered roughly 5,500 compounds. About 2,000 (36%) were called active. Not shown: some 18% with an inconclusive outcome. Rule as the data show it: active = normalized growth mostly below about 0.91 (no sharp cut-off); inconclusive = no clear call, values can overlap the other calls; inactive = mostly above about 0.92. The list shows a part of the results.
Assay: chemical genetic growth profiling, strain panel (AID 1159580);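 also: tested at 20 µM; growth read once vehicle control cultures reached saturation at 30 °C; 1 = growth at the plate median or of vehicle wells; lower values mean less growth of the strain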
Conditions: S. cerevisiae deletion strains, growth OD

Measured: normalized growth

O=C(O)CN1C(=O)c2cccc3cccc(c23)C1=O
inactive: locus YAL013W, strain DEP1, hits give low values 1 | locus YAL021C, strain ccr4, hits give low values 0.956 | locus YAL026C, strain drs2, hits give low values 0.987 | locus YAL030W, strain snc1, hits give low values 0.986 | locus YBL061C, strain skt5, hits give low values 0.973 | locus YBR009C, strain hhf1, hits give low values 0.985 | locus YBR021W, strain FUR4, hits give low values 1 | locus YBR023C, strain chs3, hits give low values 0.976 | locus YBR171W, strain sec66, hits give low values 0.968 | locus YBR229C, strain ROT2, hits give low values 1.01 | locus YBR231C, strain swc5, hits give low values 0.986 | locus YBR279W, strain paf1, hits give low values 0.978 | locus YCL011C, strain gbp2, hits give low values 0.975 | locus YCL016C, strain dcc1, hits give low values 0.982 | locus YCL029C, strain bik1, hits give low values 0.978 | locus YCL061C, strain MRC1, hits give low values 0.985 | locus YCL069W, strain vba3, hits give low values 0.99 | locus YCR088W, strain abp1, hits give low values 1.01 | locus YDL005C, strain med2, hits give low values 0.974 | locus YDL035C, strain GPR1, hits give low values 0.994 | locus YDL040C, strain nat1, hits give low values 0.982 | locus YDL074C, strain BRE1, hits give low values 1.05 | locus YDL101C, strain DUN1, hits give low values 1.01 | locus YDL134C, strain PPH21, hits give low values 0.994 | locus YDL185W, strain tfp1, hits give low values 0.964 | locus YDL192W, strain arf1, hits give low values 0.991 | locus YDR001C, strain nth1, hits give low values 0.979 | locus YDR069C, strain doa4, hits give low values 0.993 | locus YDR101C, strain arx1, hits give low values 0.998 | locus YDR137W, strain rgp1, hits give low values 0.938 | locus YDR159W, strain sac3, hits give low values 0.993 | locus YDR162C, strain NBP2, hits give low values 0.982 | locus YDR195W, strain ref2 1.01 | locus YDR297W, strain sur2, hits give low values 0.979 | locus YDR318W, strain mcm21, hits give low values 0.978 | locus YDR334W, strain swr1, hits give low values 0.967 | locus YDR335W, strain msn5, hits give low values 0.985 | locus YDR388W, hits give low values 0.994 | locus YDR392W, strain spt3, hits give low values 0.811 | locus YDR502C, strain sam2, hits give low values 0.998 | locus YEL003W, strain gim4, hits give low values 0.99 | locus YEL037C, strain rad23, hits give low values 0.982 | locus YEL061C, strain CIN8 (second series), hits give low values 0.974 | locus YEL061C, strain CIN8, hits give low values 1.01 | locus YER015W, strain faa2, hits give low values 0.998 | locus YER016W, strain bim1, hits give low values 0.996 | locus YER110C, hits give low values 0.977 | locus YER111C, strain swi4, hits give low values 0.975 | locus YER155C, strain BEM2 (second series), hits give low values 0.954 | locus YER155C, strain BEM2, hits give low values 0.999 | locus YER167W, strain BCK2, hits give low values 0.991 | locus YFR010W, strain ubp6, hits give low values 0.968 | locus YGL078C, strain dbp3, hits give low values 0.986 | locus YGL086W, strain mad1, hits give low values 1 | locus YGL167C, strain pmr1, hits give low values 0.987 | locus YGL173C, strain kem1, hits give low values 0.983 | locus YGL227W, strain vid30, hits give low values 0.996 | locus YGL240W, strain doc1, hits give low values 1 | locus YGL248W, strain PDE1, hits give low values 1.02 | locus YGL253W, strain hxk2, hits give low values 0.984 | locus YGR135W, strain pre9, hits give low values 0.966 | locus YGR252W, strain gcn5, hits give low values 1.04 | locus YHR013C, strain ard1, hits give low values 0.909 | locus YHR027C, strain rpn1, hits give low values 0.985 | locus YHR030C, strain SLT2, hits give low values 0.99 and 0.965 | locus YHR079C, strain IRE1 (second series), hits give low values 0.984 | locus YHR079C, strain IRE1, hits give low values 0.972 | locus YHR094C, strain hxt1, hits give low values 0.994 | locus YHR129C, strain ARP1, hits give low values 0.994 | locus YHR142W, strain chs7, hits give low values 0.944 | locus YHR200W, strain rpn10, hits give low values 0.972 | locus YIL066C, strain RNR3, hits give low values 1.01 | locus YIL073C, strain SPO22, hits give low values 0.897 | locus YIL125W, strain kgd1, hits give low values 0.989 | locus YIR030C, strain dcg1, hits give low values 0.985 | locus YJL092W, strain hpr5, hits give low values 0.981 | locus YJL095W, strain BCK1 (second series), hits give low values 0.986 | locus YJL095W, strain BCK1, hits give low values 1.04 and 0.965 | locus YJL115W, strain asf1, hits give low values 0.982 | locus YJL129C, strain trk1, hits give low values 0.988 | locus YJL134W, strain LCB3, hits give low values 0.998 | locus YJL154C, strain vps35, hits give low values 1.01 | locus YJL164C, strain tpk1, hits give low values 0.989 | locus YJL166W, strain qcr8, hits give low values 0.953 | locus YJL168C, strain set2, hits give low values 0.993 | locus YJL187C, strain SWE1 (second series), hits give low values 1.04 | locus YJL187C, strain SWE1, hits give low values 0.976
